TROY NFkB inh: TROY signaling inhibition; Q293 LMP1-TROYcd NF-kB luciferase reporter, 4 h; inhibition, % at 10 µM; 0.98% of 360,000 active; AID 1347056;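 active = compounds whose plate-normalised and pattern-corrected inhibition of the luciferase reporter signal at the single screening dose is 50% or more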
Peg3 promoter: inhibitors of Peg3 promoter | inhibition, % at 20 µM | HeLa PEG-Prom luciferase reporter, luminescence, overnight | 1.7% of 360,000 active;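 active = inhibition of at least 50% at 20 µM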
CF NFkB block: inhibitors of cystic fibrosis induced NF-kB; KKLEB NF-kB-GFP reporter, PAF-induced, GFP fluorescence overnight; 0.86% of 360,000 active; AID 588850; inhibition, % at 5 µM;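 active = at least 50% inhibition at 5 µM, scaled per plate between neutral and stimulator controls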;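 also: PAF is a Pseudomonas aeruginosa culture filtrate used as stimulus; plate controls were PAF-stimulated DMSO wells for no effect and unstimulated DMSO wells for full effect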
KKLEB cytotox: reduces viability of KKLEB cystic fibrosis airway cells | 0.36% of 360,000 active | activity change (cytotoxicity), % at 5 µM | KKLEB CF airway cells viability, ATPlite luminescence, overnight; active compounds read low; cells stimulated with P. aeruginosa culture filtrate;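 active = corrected activity change at or below -50% at 5 µM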
TWEAK Fn14 block: inhibitors of TWEAK-Fn14 interaction signaling | inhibition, % at 10 µM | 2% of 360,000 active | TWEAK-stimulated Fn14 reporter cells, luciferase luminescence, 8 h; in the data active = inhibition above about 50%
HIF-2a block: blocks HIF-2a reporter activity; 786-0 RCC cells HIF-2a reporter, luciferase luminescence, overnight; inhibition, % at 18.8 µM; 0.72% of 360,000 active;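 active = inhibition of the luminescence signal of 40% or more relative to plate controls, in a single-dose primary screen at 18.75 µM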
Numbers without * were called inactive. Compounds with a hit are over-represented: about 4% of the library has one in this group of screens.

SMILES | TROY NFkB inh | Peg3 promoter | CF NFkB block | KKLEB cytotox | TWEAK Fn14 block | HIF-2a block
COc1cccc(N2CCN(C(=O)c3ccc(OC)c(S(=O)(=O)NC4CC4)c3)CC2)c1 | -40.8 | -56.3 | -40.9 | 19.0 | -28.6 | -72.3
S=C(NCCCCN(Cc1ccc(Cl)cc1)c1ccc(Br)cn1)NCCCc1cnc[nH]1 | -0.4 | 96.1* | 13.7 | -15.8 | -19.8 | -13.7
N/C(=N\OC(=O)c1ccc(Cl)cc1Cl)c1ccccc1 | 62.9* | -53.2 | -21.1 | -48.2 | 90.8* | -69.5
O=C(Nc1ccncc1)Nc1cccc(C(F)(F)F)c1 | 10.3 | 20.6 | 39.2 | -12.6 | 19.9 | -12.5
COc1ccc(CNC(=O)c2cccc3c(-c4cccc(C(N)=O)c4)coc23)cc1OC | 63.5* | 27.6 | 22.3 | -9.2 | 90.8* | -82.6
O=C(CCNS(=O)(=O)c1ccc(Br)cc1)NNC(=O)C1COc2ccccc2O1 (centres undefined) | -10.9 | -16.2 | 7.5 | -2.8 | -2.5 | 0.7
COc1ccc(CN2C(=O)C(CC(=O)NC3CCCCC3)CC(C(=O)N(C)C)=C2C)cc1 (centres undefined) | -7.1 | 6.6 | -23.6 | 10.1 | 2.4 | 2.9
COc1cc(Cl)c(C)cc1NC(=O)CSC1=NCCS1 | 2.3 | -14.7 | 23.6 | -12.3 | 14.9 | 4.4
O=C(O)c1ccccc1N/N=C\c1ccnc2ccccc12 | 47.9 | -7.8 | 2.5 | -6.0 | 90.0* | 17.1
N/C(=N\OC(=O)c1ccc(Cl)cc1)c1ccn[nH]1 | 38.7 | -215.1 | -2.7 | -14.2 | 51.5* | -45.6
CCCCC1(Br)C(=O)N(c2ccccc2)N(c2ccccc2)C1=O | 1.2 | 13.0 | -26.4 | 9.0 | -0.9 | -3.6
COc1cc(CNCc2ccccc2Cl)ccc1OCC(=O)NC1CCCCC1 | 4.1 | 17.5 | -12.1 | 21.6 | 86.1* | 7.2
Cc1cc(C(=O)c2ccc(Cl)cc2)c(NC(=O)CCl)s1 | -7.2 | 88.6* | 47.8 | -46.2 | -27.3 | 4.0
O=C(COC(=O)Cc1n[nH]c(=O)c2ccccc12)Nc1ccc(Cl)cc1F | 2.9 | 11.0 | -0.8 | 2.5 | -4.9 | 15.5
COC(=O)CSc1ccc2nnc(-c3ccc(OC)c(OC)c3)n2n1 | 5.2 | 13.9 | 6.9 | -14.9 | -47.7 | 18.6
CSc1ccccc1CNc1nc(NCC2CC2)nc2ccsc12 | 51.5* | 29.4 | 15.4 | -16.3 | 28.9 | 26.2
Cc1ccc(-n2nc3c(=O)n(C(C)C(=O)NCc4ccc(Cl)cc4)nc(C)c3c2C)cc1 (centres undefined) | 31.5 | 20.9 | 4.9 | 19.7 | 9.7 | 12.8
S=C(N/N=C1\CCc2ccccc21)NC1CCCCC1 | 70.9* | -21.0 | 14.6 | -6.3 | 74.2* | -41.2
O=C(O)c1cccc(-n2c(O)c(C=C3N=c4ccccc4=N3)sc2=S)c1 | -27.5 | 12.9 | -0.3 | -4.7 | -10.4 | 15.7
Cc1cnc(C)c(Nc2nc(C(N)CCc3ccccc3)cs2)n1 (centres undefined) | -15.0 | -2.6 | 7.5 | -8.8 | 18.8 | 9.3
Cc1ccc(NC(=O)C2CCN(S(=O)(=O)c3cc([N+](=O)[O-])ccc3Cl)CC2)nc1 | 11.9 | 14.4 | 18.4 | -6.4 | 24.9 | -17.8
O=C(/C=C/c1cccc(Br)c1)c1ccc2c(c1)OCO2 | -0.8 | 3.0 | -10.7 | -15.7 | 60.0* | -187.5
COc1cccc(CNc2nc(NCC3CC3)nc3ccsc23)c1OC | 25.5 | 10.7 | -0.6 | -4.9 | 17.8 | 22.3
CCN1CCN(CCNC(=O)c2ccc3nc(-c4cccc(C)c4)c(-c4cccc(C)c4)nc3c2)CC1 | -61.0 | 91.3* | 12.4 | 3.6 | -23.6 | 1.8
C[C@]12CCC(=O)C=C1[C@H](O)C[C@@H]1[C@@H]2[C@@H](O)C[C@@]2(C)[C@H]1CC[C@]2(O)C(=O)CO | 8.0 | -12.2 | 31.2 | 6.6 | -17.9 | 24.4
COc1cc(/C=C2\SC(N)=NC2=O)ccc1O | 39.1 | 15.6 | 73.4* | -15.7 | 99.7* | 30.8
Cn1cnnc1SCC(=O)Nc1ncc([N+](=O)[O-])s1 | -14.2 | -19.9 | 18.0 | -9.9 | 6.9 | -15.2
C=C[C@]1(C)C=C2C(=O)[C@@]3(O)OC(=O)[C@@]4(CCCC(C)(C)[C@H]34)[C@@]2(O)CC1 | 27.3 | 98.7* | 88.0* | -98.6* | 104.1* | 96.8*
CCN(CC)S(=O)(=O)c1ccc(Cl)c(NC(=O)COC(=O)c2ccc(O)cc2)c1 | 41.1 | 21.6 | 10.2 | 3.0 | 14.8 | 14.2

Bioassay records from PubChem.
